According to PubChem BioAssay (NCATS):
“And” between values parts separate entries of the source, which are not always exact repeats. Equal values may be shown once. Inconclusive results are not listed. The source made the active and inactive calls. Unless noted, calls follow the shape of the dose curve; as a rule, active = well fitted curve in the direction sought with a large enough effect; inconclusive = small, poorly fitted or top-dose-only effect, or another doubt; inactive = no such curve, though single readings can be large; an effect the other way counts as inactive or inconclusive.

Columns and labels:
[1] = qHTS for Activators of Parkin Expression: LOPAC Validation Assay (FLuc Reporter) (AID 720573;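 also: 0% = DMSO and 100% = positive control compounds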)
Method in brief: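 Neuronal cell line stably expressing FLuc/NLuc coincidence reporter under the Parkin promoter, 1,500 cells/well, dosed 24 h after seeding in 7-point series for 24 h at 37 C. FLuc luminescence read; normalized to DMSO and positive control (100%).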

[2] = biological target: T1, Hexokinase-4 (Homo sapiens) + Glucokinase regulatory protein (Homo sapiens) (UniProt P35557+Q14397); assay: qHTS assay for inhibitors of recombinant human GCK-GKRP interaction: Diaphorase-coupled assay (AID 743205)
T1 sequence (P35557 whole entry, looked up): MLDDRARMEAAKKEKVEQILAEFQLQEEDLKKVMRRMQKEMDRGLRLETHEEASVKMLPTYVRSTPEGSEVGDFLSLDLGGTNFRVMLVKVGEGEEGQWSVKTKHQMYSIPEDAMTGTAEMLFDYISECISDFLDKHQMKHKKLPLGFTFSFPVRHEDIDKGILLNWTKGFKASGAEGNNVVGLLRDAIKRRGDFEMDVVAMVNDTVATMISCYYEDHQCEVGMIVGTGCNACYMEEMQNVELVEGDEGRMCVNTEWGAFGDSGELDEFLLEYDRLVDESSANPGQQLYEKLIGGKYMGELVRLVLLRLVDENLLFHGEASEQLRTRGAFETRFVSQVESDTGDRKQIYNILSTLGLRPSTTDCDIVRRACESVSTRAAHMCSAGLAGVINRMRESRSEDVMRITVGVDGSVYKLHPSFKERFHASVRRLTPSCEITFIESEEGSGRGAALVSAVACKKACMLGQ
T1 sequence (Q14397 whole entry, looked up): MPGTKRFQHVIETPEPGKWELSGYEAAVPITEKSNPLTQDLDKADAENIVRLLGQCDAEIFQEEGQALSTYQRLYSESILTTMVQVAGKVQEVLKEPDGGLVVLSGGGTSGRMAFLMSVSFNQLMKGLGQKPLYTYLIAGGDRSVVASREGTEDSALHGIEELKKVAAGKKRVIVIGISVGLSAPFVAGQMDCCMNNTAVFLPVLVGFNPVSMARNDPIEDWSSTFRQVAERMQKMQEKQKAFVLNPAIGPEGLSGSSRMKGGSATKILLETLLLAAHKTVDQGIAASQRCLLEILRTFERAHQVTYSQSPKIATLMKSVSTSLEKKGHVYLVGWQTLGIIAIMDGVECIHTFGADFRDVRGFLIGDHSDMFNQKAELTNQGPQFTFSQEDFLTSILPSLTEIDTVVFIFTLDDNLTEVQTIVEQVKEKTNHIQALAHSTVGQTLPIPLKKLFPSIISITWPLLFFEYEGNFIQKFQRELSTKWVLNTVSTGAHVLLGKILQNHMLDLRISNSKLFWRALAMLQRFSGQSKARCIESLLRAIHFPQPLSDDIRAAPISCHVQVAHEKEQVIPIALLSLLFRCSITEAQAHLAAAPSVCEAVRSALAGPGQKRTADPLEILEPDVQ
Method in brief: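 Compounds pre-incubated 20 min with substrate, then 10 nM GST-GCK with 10 nM FLAG-GKRP added. GCK activity coupled via G6PDH and diaphorase to resorufin (5 mM glucose, 0.4 mM ATP, 0.15 mM NADP+, pH 7.6), read kinetically over 30 minutes at Ex 525/Em 590 nm.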

[3] = biological target: T1, Hexokinase-4 (Homo sapiens) + Glucokinase regulatory protein (Homo sapiens); assay: qHTS assay for inhibitors of recombinant human GCK-GKRP interaction: ADP-Glo assay (AID 743206);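 also: plate controls were DMSO plus enzyme for no effect and no enzyme for full effect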
Method in brief: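 GST-GCK and FLAG-GKRP (15 nM each in the dispensed mix, with 2 uM S6P) react with 0.4 mM ATP and 5 mM glucose (final) in Hepes pH 7.6 for 60 min at room temperature. ADP is measured by ADP-Glo luminescence.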

[4] = biological target: T1, Hexokinase-4 (Homo sapiens) + Glucokinase regulatory protein (Homo sapiens); assay: qHTS assay for inhibitors of recombinant human GCK-GKRP interaction: HTRF assay (AID 743207);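 also: 0% = DMSO with GCK present and -100% = DMSO wells lacking GCK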
Method in brief: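 HTRF binding of 5 nM GST-GCK and 5 nM FLAG-GKRP with 2 uM S6P in pH 7.1 Hepes buffer (MgCl2, KCl, DTT, Tween 20, BSA). Anti-FLAG XL665 and anti-GST donor added, 60 min at room temperature; 665/615 nm read, normalized to with- and without-GCK controls.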

[5] = qHTS Assay for Identifying Gametocytocidal Compounds (AID 743244); also: potency is read from the fitted curve at half-maximal effect;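 as to max response: % is scaled to controls: 0 for no effect and ±100 for the full control effect; actives lower the fluorescent signal which means gametocytes are killed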; conditions: P. falciparum 3D7 stage III-V gametocytes, alamarBlue, 72 h; max response: stronger effect = lower value
Method in brief: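 A resazurin-based viability read-out was applied to mature P. falciparum gametocytes: 72 h compound treatment, then 24 h dye incubation, with falling fluorescence signalling gametocytocidal effect.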

[6] = qHTS assay for measurement of the activity of small molecule inhibitors on Zika virus induced Caspase-3 activity in human astrocytoma cells (AID 1224859);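 also: plate controls were ZIKV-infected untreated cells for no effect and uninfected cells for full effect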
Method in brief: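 Readout is luminescence from Caspase-Glo 3/7 added after a 6 h ZIKV infection (2 FFU/cell) of compound-pretreated (1 h) SNB-19 cells; data expressed as % inhibition versus uninfected and infected wells.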

[7] = qHTS profiling for inhibitors of Plasmodium falciparum (3D7) proliferation (AID 743322);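 also: infected erythrocytes exposed to compound for 72 h before lysis; 100% = DMSO vehicle wells and 0% = 0.29 µM artemisinin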; conditions: P. falciparum 3D7 proliferation; at 28.7 µM (top of the series) unless noted
Method in brief: (§1)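 Erythrocytes infected with P. falciparum (0.3% parasitemia, 2.5% hematocrit) incubated with compounds 72 h at 37 C, 5% CO2. Lysis with saponin/Triton buffer containing SYBR Green I, overnight at room temperature in the dark; DNA fluorescence (485/535 nm) normalised to 0.29 uM artemisinin and DMSO.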

[8] = qHTS profiling for inhibitors of Plasmodium falciparum (DD2) proliferation (AID 743323; call rule not given here); conditions: lower = more inhibition; at 28.7 µM (top of the series) unless noted
Method in brief: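 P. falciparum Dd2-infected erythrocytes (0.3% parasitemia, 2.5% hematocrit) exposed 72 h at 37 C, 5% CO2. Lysis with SYBR Green, overnight at room temperature, fluorescence 485/535 nm; normalized to 0.29 uM artemisinin and DMSO.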

[9] = qHTS profiling for inhibitors of Plasmodium falciparum (HB3) proliferation (AID 743324); conditions: Plasmodium falciparum HB3 blood-stage proliferation; at 28.7 µM (top of the series) unless noted;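 also: 100% = DMSO vehicle wells and 0% = artemisinin-treated control wells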
Method in brief: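 P. falciparum HB3 grown in erythrocytes (0.3% parasitemia, 2.5% hematocrit final) with compound for 72 h at 37 C, 5% CO2. Parasite DNA detected by SYBR Green after saponin/triton lysis overnight; normalized to 0.29 uM artemisinin and DMSO.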

[10] = qHTS profiling of the MIPE4 collection as inhibitors of Plasmodium falciparum (3D7) proliferation (AID 743344; call rule not given here;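 also: scaled between DMSO vehicle wells and 0.29 µM artemisinin as full inhibition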); conditions: P. falciparum 3D7 in erythrocytes, SYBR Green DNA fluorescence, 72 h; at 28.5 µM (top of the series)
Method in brief: as §1

[11] = qHTS profiling of the MIPE4 collection as inhibitors of Plasmodium falciparum (DD2) proliferation (AID 743345; call rule not given here); conditions: P. falciparum Dd2 in erythrocytes, SYBR Green DNA, 72 h; at 28.5 µM (top of the series)
Method in brief: as §1

[12] = qHTS profiling of the MIPE4 collection as inhibitors of Plasmodium falciparum (DD2) proliferation (Rep 2) (AID 743346; call rule not given here); conditions: P. falciparum Dd2 in erythrocytes, SYBR Green DNA, 72 h; at 28.5 µM (top of the series)
Method in brief: as §1

[13] = qHTS profiling of the MIPE4 collection as inhibitors of Plasmodium falciparum (HB3) proliferation (AID 743347; call rule not given here;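 also: plate controls were DMSO vehicle wells for no effect and artemisinin wells for full effect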); conditions: P. falciparum HB3 in erythrocytes, SYBR Green DNA, 72 h; at 28.5 µM (top of the series)
Method in brief: as §1

[14] = qHTS assay for small molecule agonists of the antioxidant response element (ARE) signaling pathway measured by Nrf2-dependant transcriptional activity - cell viability counter screen (AID 720653; active = well fitted curve in the direction sought with a large enough effect in the repeat runs; an effect the other way counts as inactive or inconclusive; also: % is scaled to controls: 0 for no effect and ±100 for the full control effect); conditions: ARE-bla HepG2 viability, CellTiter-Glo ATP luminescence, 16 h; max response: stronger effect = lower value
Method in brief: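 ARE-bla HepG2 cells (2,000/well) rested 5 hrs at 37C/5% CO2, then exposed to compounds in DMSO for 16 hrs. Viability was read in the same wells as intracellular ATP by luminescence, 30 min at room temperature after reagent addition.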

[15] = qHTS assay for cell viability of HEK293 cells (AID 743288); conditions: ATP luminescence (CellTiter-Glo), 18 h; max response: stronger effect = lower value; also: % is scaled to controls: 0 for no effect and ±100 for the full control effect; nearly all actives have a fitted effect of over 50% in size
Method in brief: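 Parental HEK293 cells, 2,000 per well, preincubated at least 5 h at 37 C, then exposed to compounds in DMSO for 18 h at 37 C. Viability by CellTiter-Glo ATP luminescence after 30 min at room temperature.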

[16] = qHTS assay for cell viability of the p53RE-bla HCT-116 cell line (AID 743292); also: % is scaled to controls: 0 for no effect and ±100 for the full control effect; nearly all actives have a fitted effect of over 55% in size
Method in brief: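 Luminescent ATP quantitation (CellTiter-Glo) served as the viability read-out; reagent was added after 16 h compound exposure at 37 C and read after 30 min at room temperature. Cells: p53RE-bla HCT-116, 4,000 per well.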

[17] = qHTS assay for small molecule agonists of the antioxidant response element (ARE) signaling pathway measured by Nrf2-dependant transcriptional activity (AID 720636; active = well fitted curve in the direction sought with a large enough effect in the repeat runs; an effect the other way counts as inactive or inconclusive;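 also: HepG2 cells with an ARE-driven luciferase reporter; % of control where 0% means no effect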)
Method in brief: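 HepG2 ARE-luc reporter line, 1% dialyzed FBS; 6 hr attachment at 37 C, compound pinned in, 16 hr at 37 C/5% CO2; ONE-Glo, 30 min RT, luminescence read.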

Ic1ccc(N2CCN(Cc3c[nH]c4ncccc34)CC2)cc1
inactive: Potency [1] | outcome [2] | Potency [3] | Potency [4] | max response [5] 5.54% | Potency [6]

NCCSSCCN
inactive: Potency [1] | outcome [2] | Potency [3] | Potency [4] | max response [5] 3.62% | Potency [6]

CCCCCC(O)c1cccc(OCc2ccc3ccccc3n2)c1 (stereo not given)
inactive: Potency [1] | outcome [2] | Potency [3] | Potency [4] | max response [5] 5.39% | Potency [6]

Cc1nc2sccn2c(=O)c1CCN1CCC(=C(c2ccccc2)c2ccc(F)cc2)CC1
inactive: Potency [1] | outcome [2] | Potency [3] | Potency [4] | max response [5] 35.1% | Potency [6]

CCN(CC)c1ncnc2c1ncn2[C@@H]1O[C@H](COP(=O)(O)OP(=O)(O)C(Br)(Br)P(=O)(O)O)[C@@H](O)[C@H]1O
inactive: Potency [1] | outcome [2] | Potency [3] | Potency [4] | max response [5] -1.02% | Potency [6]

NCCNC(=O)c1ncsc1-c1cccc(F)c1
inactive: Potency [1] | outcome [2] | Potency [3] | Potency [4] | max response [5] 3.56% | Potency [6]

C=C[C@@H]1CN2CC[C@@H]1C[C@H]2[C@H](O)c1ccnc2ccc(OC)cc12
0.99%: remaining parasite growth % (stronger effect = lower value) [7]
1.73%: activity, percent of control [8]
9.34%: parasite growth remaining, % of DMSO control (lower = more inhibition) [11]
20.6%: parasite growth, % of control (lower = inhibition) [12]
1.02%: remaining proliferation (% of control), lower = more inhibition [9]
6.67%: parasite growth, % of DMSO control [10]
inactive: Potency [1] | outcome [2] | Potency [3] | Potency [4] | Potency [6]
active: Potency [5] 296 nM
5.53%: growth, % of control [13]

O=[N+]([O-])c1ccc2c(c1)S(=O)(=O)C=C2
inactive: outcome [2] | Potency [3] | Potency [4] | Potency [6]
active: Potency [5] 1000 nM

CCCCCCCCCCCCCCCCCC(=O)NCC(COP(=O)([O-])OCC[N+](C)(C)C)OCC (stereo not given)
inactive: Potency [1] | outcome [2] | Potency [3] | max response [5] 4.32% | Potency [6]

Nc1ccc([N+](=O)[O-])cc1O
inactive: max response [14] -6.11% and -12.4% | max response [5] -2.68% | max response [15] 3.96% and 2.89% | Potency [16] | Potency [6]

Nc1ncnc2c1c(I)cn2[C@@H]1C[C@H](N)[C@@H](O)[C@H]1O
inactive: outcome [2] | Potency [3] | Potency [4] | max response [5] 12.6% | Potency [6]

C#C[C@]1(O)CC[C@H]2[C@@H]3CCc4cc(O)ccc4[C@H]3CC[C@@]21C
inactive: Potency [17] | max response [14] 6.34% and 7.49% | max response [5] 16.7% | max response [15] -11.3% and -0.854% | Potency [16] | Potency [6]

Cc1ccc(C(=O)O[C@H](C(=O)O)[C@@H](OC(=O)c2ccc(C)cc2)C(=O)O)cc1 (tested in a mixture with another compound)
inactive: Potency [1] | outcome [2] | Potency [3] | max response [5] -5.55% | Potency [6]

CNCC[C@H](Oc1ccc(C(F)(F)F)cc1)c1ccccc1
inactive: outcome [2] | Potency [3] | Potency [4] | Potency [6]

CCCCN1CCC(n2c(=O)[nH]c3ccccc32)CC1
inactive: outcome [2] | Potency [3] | Potency [4] | max response [5] 5.22% | Potency [6]

O=C(O)/C=C\C(=O)O
inactive: Potency [17] | max response [14] -4.39% | max response [15] 5.88% | Potency [16] | Potency [6]

NC(CCCP(=O)(O)O)C(=O)O (stereo not given)
inactive: outcome [2] | Potency [3] | Potency [4] | max response [5] 8.77% | Potency [6]

C[N+](C)(CCCCCC[N+](C)(C)CCCN1C(=O)c2cccc3cccc(c23)C1=O)CCCN1C(=O)c2cccc3cccc(c23)C1=O
6.76%: parasite growth, % of control (lower = inhibition) [12]
5.01%: parasite growth, % of DMSO control [10]
4.26%: growth, % of control [13]
inactive: Potency [1] | outcome [2] | Potency [3] | Potency [4] | max response [5] -6.11% | Potency [6]
5.17%: parasite growth remaining, % of DMSO control (lower = more inhibition) [11]

N.N.O=C(O)C1(C(=O)O)CCC1.[Pt]
inactive: Potency [1] | outcome [2] | Potency [3] | max response [5] -4.37% | Potency [6]

CC(C)OC(=O)c1cc(C(=O)OC(C)C)cc([N+](=O)[O-])c1
inactive: Potency [17] | max response [14] -4.4% | max response [5] 4.99% | max response [15] -14.7% | Potency [16] | Potency [6]

N#C/C(=C\c1ccc(O)c(O)c1)C(=O)NCc1ccccc1
inactive: Potency [1] | outcome [2] | Potency [3] | max response [5] 12.2% | Potency [6]

O=C(O)c1cc(O)c(O)c(O)c1
inactive: Potency [17] | max response [14] -28.5% | max response [15] -7.89% | Potency [16] | Potency [6]
